Assay outcomes from PubChem BioAssay.
The list is not random: actives were taken first. Their share in the collection is about 1.2%.
NPSR antag = neuropeptide S receptor (human) antagonism, cAMP. Q6W5P4. CHO-NPSR cells, cAMP TR-FRET, antagonist mode. Potency, µM (series often up to 38.3 µM), for inactives: top-dose activity change, negative = inhibition, most hits filed as inhibitors. actives 1% (n = 220,000). AID 1461; note: nearly all actives have a fitted effect of over 50% in size
Target sequence (Q6W5P4 whole entry, looked up): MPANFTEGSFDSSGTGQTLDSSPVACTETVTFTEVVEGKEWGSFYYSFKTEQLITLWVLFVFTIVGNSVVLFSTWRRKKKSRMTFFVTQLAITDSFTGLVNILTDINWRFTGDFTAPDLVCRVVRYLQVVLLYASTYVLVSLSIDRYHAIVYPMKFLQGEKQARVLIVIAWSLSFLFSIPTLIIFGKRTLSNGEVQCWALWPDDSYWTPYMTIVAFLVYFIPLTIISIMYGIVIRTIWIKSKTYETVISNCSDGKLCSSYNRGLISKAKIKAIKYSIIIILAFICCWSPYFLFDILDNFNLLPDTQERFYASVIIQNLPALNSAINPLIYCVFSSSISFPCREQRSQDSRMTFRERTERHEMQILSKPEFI
rTrxR1 inhibitor = blocks rat thioredoxin reductase 1 | O89049 | recombinant rTrxR1, NADPH fluorescence consumption, selenite substrate | actives 1% (n = 390,000) | Potency, µM (highest dose often 114 µM), inactives show at the highest dose activity change, negative = inhibition, actives largely listed as inhibitors; note: nearly all actives have a fitted effect of over 65% in size
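Rat TrxR1 (90 nM in the dispensed reagent) was pre-reduced with 400 uM NADPH for 5 min at room temperature, then incubated with compound for 15 min. After 400 uM selenite was added, NADPH fluorescence (Ex 340/Em 450 nm) was followed for 8 min.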
GALK inh = galactokinase (human) inhibition; Purified GALK, Kinase-Glo residual ATP luminescence; Potency, µM (top dose mostly 57.5 µM), for the others: at the top dose activity change, negative = inhibition, most hits filed as inhibitors; actives 0.007% (n = 270,000); AID 1868
Target sequence (P51570 whole entry, looked up): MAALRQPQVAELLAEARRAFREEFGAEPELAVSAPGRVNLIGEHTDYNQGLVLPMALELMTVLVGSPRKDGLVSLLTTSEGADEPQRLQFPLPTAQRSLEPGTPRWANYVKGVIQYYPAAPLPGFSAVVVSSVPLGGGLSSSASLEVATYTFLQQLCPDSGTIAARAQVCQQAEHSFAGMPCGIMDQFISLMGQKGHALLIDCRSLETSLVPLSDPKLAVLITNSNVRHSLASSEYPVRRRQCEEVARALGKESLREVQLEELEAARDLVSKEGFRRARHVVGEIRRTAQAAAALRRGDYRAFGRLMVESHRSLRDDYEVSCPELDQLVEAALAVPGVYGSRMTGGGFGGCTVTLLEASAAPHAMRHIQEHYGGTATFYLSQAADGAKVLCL
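GALK at 5 nM final was combined with compound, 35 uM ATP and 100 uM galactose in HEPES pH8.0 with MgCl2 and DTT. The reaction ran one hour at room temperature before luminescent ATP detection.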
TrxR1 substrate = rat thioredoxin reductase 1 substrate activity. O89049. purified TrxR1 substrate turnover, NADPH consumption readout. Potency, µM (top dose mostly 114 µM), for inactives: top-dose activity change, negative = substrate turnover. actives 0.01% (n = 390,000); note: nearly all actives have a fitted effect of over 50% in size
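Rat TrxR1, dispensed at 90 nM, was prereduced with 400 uM NADPH (final) for 5 min at ~22 deg C, then incubated with compound 15 min before 400 uM selenite. A first-read NADPH fluorescence drop versus no-compound background flagged substrates.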
The depositor's hits bear a star; ? = inconclusive; nt = no result given; [ ] = dose if it differs, or a comment. Calls come from the whole dose curve; as a rule, active = well fitted curve in the direction sought with a large enough effect; inconclusive = small, poorly fitted or top-dose-only effect, or another doubt; inactive = no such curve, though single readings can be large; an effect the other way counts as inactive or inconclusive. % is set by controls: 0 for no effect and ±100 for the full control effect; potency is the fitted concentration of half-maximal effect.

SMILES | NPSR antag | rTrxR1 inhibitor | GALK inh | TrxR1 substrate
COc1ccccc1N1C(=O)CC(Sc2nccc(C)n2)C1=O (stereo unspecified) | 0%[46.1 µM] | -16% | 0% | -1%
COc1ccccc1-c1c(C)nn2c(N3CCOCC3)cc(C)nc12 | nt | 0% | -1% | -6%
CCN(Cc1ccncc1)Cc1c(O)ccc2ccccc12 | -2% | 5µM* | 9% | 12%[57.1 µM]
CC[C@H]1OC(=O)[C@H](C)[C@@H](O[C@H]2C[C@@](C)(OC)[C@@H](O)[C@H](C)O2)[C@H](C)[C@@H](O[C@@H]2O[C@H](C)C[C@H](N(C)C)[C@H]2O)[C@](C)(O)C[C@@H](C)C(=NOCOCCOC)[C@H](C)[C@@H](O)[C@]1(C)O | nt | 11% | nt | -3%
CSc1nc(O)c(C(c2ccc(OC(C)C)cc2)c2c(O)nc(SC)[nH]c2=O)c(=O)[nH]1 | nt | 11µM* | nt | 3%[57.1 µM]
CCOC(=O)C(NC(=O)CC(C)C)(Nc1sc(C)c(CC)c1C#N)C(F)(F)F (stereo unspecified) | -18% | 5% | 1% | 4%
O=C(CCOc1ccccc1)N(Cc1cccnc1)c1nc2ccc(F)cc2s1 | nt | 7.1µM* | nt | 3%[57.1 µM]
Oc1ccc[n+](CC(O)c2ccccc2)c1 (stereo unspecified) | nt | 9%[57.1 µM] | nt | 10%[57.1 µM]
COC(=O)CNC(c1ccccc1)c1cc(Br)ccc1NC(=O)CCN1CCOCC1 (stereo unspecified) | 12% | 2.2µM* | -1% | 0%
Cc1ccc(NC2=C/C(=N/S(=O)(=O)c3cccs3)c3ccccc3C2=O)cc1 | 10µM* | 11% | 2% | 2%
CCc1c(C)nc2nc(-c3ccccc3)nn2c1NCc1ccc(C)cc1 | nt | -21% | nt | -2%
CC[N+](C)(C)c1ccc(/C=C/c2ccc3ccccc3n2)cc1 | nt | -10% | nt | -6%
CCOc1ccc(NC(=O)CSc2nc(N)c(-c3ccccc3)c(=O)[nH]2)cc1 | 11% | 17%[57.1 µM] | -1% | 8%
NC(=O)c1ccsc1NC(=O)CCS(=O)(=O)c1ccccc1 | 17% | 8%[57.1 µM] | 0% | -5%[57.1 µM]
Cc1cc(S(=O)(=O)N2CCCC2)ccc1OCC(=O)NCc1ccco1 | -6%[46.1 µM] | 10µM* | -1% | 10%
O=C(COc1ccccc1)N/N=C/c1ccc([N+](=O)[O-])o1 | -14% | 50µM* | -1% | -4%
COc1ccc(CNC(=O)c2nc(SC(C)C)ncc2Cl)cc1 | nt | 5% | nt | 1%
O=C(/C=C/c1ccccc1)Nc1cccnc1 | nt | 24% | 4% | 2%
O=C(CC(Nc1cccc(Cl)c1Cl)C(=O)OCC(=O)c1cccs1)c1ccccc1 (stereo unspecified) | -35% | ? | 3% | 4%
Cc1ccc(CS(=O)Cc2ccc(C(=O)NC3CCCC(C)C3C)o2)cc1 (stereo unspecified) | nt | 45µM* | 0% | 8%
Cc1ccc(S(=O)(=O)CNC(=S)c2cccc(Cl)c2)cc1 | -1% | 14µM* | 0% | 4%
COc1ccc(C2C(C#N)=C(N)Oc3cc(O)ccc32)cc1C (stereo unspecified) | nt | 16µM* | -2% | -1%
CCN(CC)C(=O)COC(=O)c1ccc(O)cc1 | -8%[46.1 µM] | 10%[57.1 µM] | -3% | 4%[57.1 µM]
O=C(NCc1ccco1)/C(=C\c1ccco1)NC(=O)c1ccco1 | 52% | 50µM* | -1% | -8%
COc1ccc(-c2nc(SCC(=O)Nc3cccc(S(N)(=O)=O)c3)n[nH]2)cc1 | nt | 24%[57.1 µM] | nt | -2%
SMILES | NPSR antag | rTrxR1 inhibitor | GALK inh | TrxR1 substrate
COc1ccc(C(Nc2ccccn2)c2oc(CO)cc(=O)c2O)cc1 (stereo unspecified) | 6% | 8.9µM* | 1% | 6%
CN(Cc1ccccc1C#N)S(=O)(=O)c1cccs1 | nt | 16% | -1% | 3%
COc1ccc(C2CC(c3ccccc3)Oc3cc4c(cc32)OCO4)cc1 (stereo unspecified) | nt | -16% | nt | -8%
CC(=O)c1cccc(-n2c(CCC(=O)O)ccc2-c2ccc(C)cc2)c1 | nt | ? | 0% | 4%[57.1 µM]
Cc1ccc(C(C[N+](=O)[O-])n2nc(C)cc2C)cc1 (stereo unspecified) | 23%[46.1 µM] | 5.6µM* | -2% | -4%
CC(C)NC(=O)CN1C(=O)CCn2nc(-c3cn(C)c4ccccc34)cc21 | nt | -1%[57.1 µM] | nt | -5%[57.1 µM]
Cc1[nH]c2ccccc2c1C(c1c[nH]c2ccccc12)c1c(C)[nH]c2ccccc12 | nt | ? | nt | -7%[0.0914 µM]
CCCC1Cc2c(sc3ncnc(N)c23)CO1 (stereo unspecified) | 1%[46.1 µM] | 50µM* | 0% | 39%
CC(=O)C1=C(C)OC(N)=C(C#N)C1c1cc2cccc(C)c2nc1Cl (stereo unspecified) | -13%[46.1 µM] | -11% | nt | 6%
O=C1ON=C(c2ccccc2)/C1=C/c1ccc(O)c(O)c1 | nt | ? | ? | 7%[2.29 µM]
CCCCOc1ccc(SCCCN2CCOCC2)cc1 | nt | 9% | nt | -5%
C/C=C/C=C\C(=O)Nc1cccc(C2=NOC3(C2)C[C@H](C(N)=O)N(C(=O)CC#N)C3)c1 (stereo partly specified) | 23% | 22µM* | -1% | 1%
Cc1cccc(-n2cnc3cc(C(=O)NC4CCCCCC4)ccc32)c1 | nt | 12%[57.1 µM] | nt | 1%[57.1 µM]
O=C(Nc1ccccc1F)c1cnn2c1NC(=C1CC1)C=C2C(F)F | nt | 11% | nt | 1%
O=C1ON=C(c2ccccc2)/C1=C/c1ccc(OS(=O)(=O)c2ccccc2)cc1 | 6.3µM* | 2.8µM* | -1% | -17%
COc1ccc(-c2nc3ccc(NC(=O)COC(C)=O)cc3c(=O)n2Cc2ccccc2)cc1COc1ccc(NC(C)=O)cc1 | nt | 35µM* | nt | -1%
COC(=O)C1=C(C(=O)OC)SC(=C2C(=S)C(C)(C)N(C(=O)C(C)C)c3ccccc32)S1 | 10µM* | -6% | 1% | 3%
Cc1ccc(C(C)C)c(OCC(=O)Nc2ccc(-c3nc4ncccc4o3)cc2C)c1 | nt | 23% | nt | 11%
CC(=O)c1ccc(OCc2cc(C(=O)N3CC[C@@H]4CCCC[C@H]4C3)no2)cc1 | nt | 25µM* | 4% | -13%
COc1ccc(C(=O)CN2CCN(c3ccc(F)cc3)CC2)cc1OC | -7%[46.1 µM] | 20µM* | 1% | 2%
N#CC1=C(N)C2=CCCC[C@H]2[C@H](c2ccc(Br)cc2)C1(C#N)C#N | -16%[46.1 µM] | 5µM* | -1% | 3%
Cc1cccc(NC(=O)c2cc(-c3ccc(C)s3)nc3ccccc23)n1 | 1% | -6%[11.4 µM] | 1% | 46%[57.1 µM]
CN(C)CCCN(C(=O)COc1ccccc1)c1nc2ccc(F)cc2s1 | -16% | -7% | 0% | -5%
C/C(=N/NS(=O)(=O)c1ccc(Cl)cc1)c1ccncc1 | nt | 25µM* | 4% | 2%
CC(=C\C(=O)O)/C(=C/c1ccco1)C(=O)O | 38% | ? | -1% | -5%
SMILES | NPSR antag | rTrxR1 inhibitor | GALK inh | TrxR1 substrate
CC(=O)c1ccc(-n2c(CCC(=O)O)ccc2-c2ccc(Cl)cc2)cc1 | nt | 1% | nt | 4%
Cc1c(Cl)cccc1NC(=O)CCn1c(=O)c2cccn2c2ccccc21 | nt | 9% | nt | -1%
CCOC(=O)c1ccc(N2C(=O)CC(Sc3nnc(C)s3)C2=O)cc1 (stereo unspecified) | -6%[46.1 µM] | 5.6µM* | 3% | 6%
CCOc1ccc(C(=O)Nc2ccc3oc(-c4ccc5ccccc5c4)nc3c2)cc1 | nt | 17% | nt | 20%
COc1cc(/C=C2\C(C)=C(C#N)c3nc(N)c(C#N)c(C)c32)ccc1OCC(=O)O | 24% | 32µM* | -7% | 10%
C=C1C(=O)[C@@]23[C@H](O)C[C@@H]4C(C)(C)CC[C@H](O)[C@@]4(C)[C@@H]2CC[C@@H]1[C@H]3O | -11% | 14µM* | nt | 3%
CC(=O)C1(O)Cc2c(O)c3c(c(O)c2C(OC2CC(N)C(O)C(C)O2)C1)C(=O)c1c(O)cccc1C3=O (stereo unspecified) | nt | -17% | nt | 6%
O=C(Nc1nc2n(n1)C(c1ccccc1)C=C(c1ccccc1)N2)c1ccccc1 (stereo unspecified) | nt | 56µM* | nt | 10%
N#CC(C#N)=C1C=CC=CN1/C(=C\c1ccco1)C(=O)c1ccc(-c2ccccc2)cc1 | -21% | 7.1µM* | -5% | 2%
Clc1ccc(OCCn2c(-c3ccco3)nc3ccccc32)cc1 | ? | ? | 0% | 11%
